Screening results as filed in PubChem.
Most compounds without a hit are left out; they make up all but 2.9% or so of the library.
Shn3 3UTR inh – reduces Shn3 3'UTR luciferase signal in osteoblasts | Clone20 osteoblast Shn3 3'UTR firefly luciferase, 24 h | inhibition, % at 12.5 µM | 360,000 tested, 0.52% active | AID 588674;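 active = mean inhibition of at least 75% with every replicate also reaching 75%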;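 note: 0% = median of neutral control wells and 100% = pilot-screen positive control compound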
EBV LMP1 NFkB – reduces LMP1-driven NF-kappaB luciferase signal; AID 504558; 350,000 tested, 0.69% active; inhibition, % at 12.5 µM; LMP1-induced NF-kappaB luciferase reporter cells, luminescence; in the data active = inhibition above about 41%;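 note: 0% = neutral control wells and 100% = reference inhibitor control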
Peg3 promoter – Peg3 promoter activity inhibition; 360,000 tested, 1.7% active; inhibition, % at 20 µM; HeLa PEG-Prom luciferase reporter, luminescence, overnight;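 active = inhibition of at least 50% at 20 µM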
KKLEB tox – reduces viability of KKLEB cystic fibrosis airway cells. KKLEB CF airway cells viability, ATPlite luminescence, overnight; active compounds read low; cells stimulated with P. aeruginosa culture filtrate. activity change (cytotoxicity), % at 5 µM. 360,000 tested, 0.36% active;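 active = corrected activity change at or below -50% at 5 µM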
CF NFkB inh – blocks PAF-induced NF-kB reporter in cystic fibrosis cells; inhibition, % at 5 µM; 360,000 tested, 0.86% active; KKLEB NF-kB-GFP reporter, GFP fluorescence overnight;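 active = at least 50% inhibition at 5 µM, scaled per plate between neutral and stimulator controls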;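 note: PAF is a Pseudomonas aeruginosa culture filtrate used as stimulus; plate controls were PAF-stimulated DMSO wells for no effect and unstimulated DMSO wells for full effect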
TRPM1 prom inh – MITF TRPM1 promoter inhibition in SK-MEL-5 cells. SK-MEL-5 TRPM1 promoter luciferase, 24 h. inhibition, % at 12.5 µM. 330,000 tested, 0.83% active. AID 488899;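 active = mean inhibition across replicates of 60% or more, whatever share of single replicates reaches that level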
Numbers without * were called inactive; ? = inconclusive; . = no result shown.

SMILES	Shn3 3UTR inh	EBV LMP1 NFkB	Peg3 promoter	KKLEB tox	CF NFkB inh	TRPM1 prom inh
COc1ccccc1Cc1c(C(C)(C)C)nc2ccc(C)cn12	15	.	-33	0	-22	.
O=C(Nc1nc2ccccc2n1Cc1ccccc1)c1ccc(COc2ccccc2[N+](=O)[O-])o1	33	9	28	-68*	46	24
O=C1C(C=Nc2ccc(F)cc2)=C(O)c2ccccc21	-40	-36	-5	-9	-15	-12
O=C(Cc1ccc(Cl)cc1)Nc1cccc(S(=O)(=O)N2CCCCC2)c1	38	1	19	-6	2	14
Cc1cc(C)c(C(=O)Nc2ccc3c(c2)OCCO3)c(C)c1	-20	-22	-134	-18	16	.
CCN1CCN(C(=O)c2ccc3nc(-c4ccccc4)c(-c4ccccc4)nc3c2)CC1	6	-18	3	-3	5	-5
O=c1cc(-c2ccccc2)oc2c1CCCC2	6	.	-41	-20	-4	.
O=C(C1CC(=O)N(c2ccc3c(c2)OCCO3)C1)N1CCN(Cc2ccccc2F)CC1 (stereo not drawn)	16	70*	-5	-7	-1	-3
CC(C)(C)N1C(=O)c2ccc(C(=O)Nc3ccc(-c4nc5ccccc5[nH]4)cc3)cc2C1=O	-21	-1	82*	2	-2	-6
Cc1nnnn1/C(=C\c1ccccc1)C(=O)OCC(=O)NC1CCCCC1	-22	-4	76*	-19	5	28
Cc1ccccc1Cn1c(C)c(C(=O)N(C)Cc2ccc(F)cc2)sc1=O	-11	.	9	-27	12	.
CN(C)CC(CCC(CN(C)C)C(=O)c1ccccc1)C(=O)c1ccccc1 (stereo not drawn)	98*	84*	109*	-61*	90*	97*
CCCc1c(C(=O)N/N=C(\C)c2ccccn2)nnn1-c1nonc1N	89*	?	40	-8	-18	.
CC[C@@]1(c2ccccc2OC)C(=O)N(C(=O)OC)N1C(=O)OC	-3	-4	17	-21	36	12
O=C1Nc2ccccc2C1=Nc1ccc2[nH]c3ccccc3c2c1	14	3	-29	-17	-13	7
CS(=O)(=O)c1ccc(C(=O)OCC(=O)NC(=O)C2CCCCC2)cc1[N+](=O)[O-]	37	-3	98*	-20	74*	67*
CNc1cccnc1C=NNC(N)=S	94*	67*	34	-4	-17	47
Cc1ccc(C)c(NS(=O)(=O)c2ccc(NC(=O)CSc3ccc(Cl)cc3)cc2)c1	-4	4	12	-8	-13	5
CCOC(=O)C1=C[C@@H](C(C)(C)C)N(S(=O)(=O)c2ccc(C)cc2)[C@H]1c1cccc(Cl)c1	33	.	-3	2	38	.
CCOc1ccccc1CNC(=O)C1CCN(c2nnc(C)c3c(C)n(-c4ccc(C)cc4)nc23)CC1	41	-1	97*	-21	-48	96*
C#CCOCCOCCOCCNc1nc(N2CCN(C(=O)CCCCCCCCCCNC(=O)[C@H]([C@@H](C)CC)n3cc(CCCCCN)nn3)CC2)nc(N2CCN(C(=O)CCCCCCCCCCNC(=O)[C@H](CO)n3cc(CCCCCN)nn3)CC2)n1	30	6	99*	-6	-22	82*
CSc1ccccc1C(=O)OCC(=O)NC1CC1	-15	-10	4	8	0	.
COc1cccc(/C=N/Nc2ccc(S(=O)(=O)O)cc2)c1O	-1	-15	11	5	6	-2
COc1cc(C(=O)O/N=C(\N)Cc2ccc([N+](=O)[O-])cc2)cc(OC)c1OC	-4	.	21	6	-30	.
CN(C)S(=O)(=O)c1ccc(C(=O)Nc2nnc(SCC(=O)N3CCOCC3)s2)cc1	-1	17	-9	7	-36	.
SMILES	Shn3 3UTR inh	EBV LMP1 NFkB	Peg3 promoter	KKLEB tox	CF NFkB inh	TRPM1 prom inh
COc1ccc(N2C(=O)c3ccccc3NC2(C)C)cc1	-29	42*	-102	1	-15	-53
O=C1c2ccc([N+](=O)[O-])cc2C(=O)N1c1ccc(Cl)cn1	2	-2	-5	13	-15	-2
COc1cccc(/C=C2/Sc3ccc(C(=O)NCCN4CCCCCC4)cc3NC2=O)c1	-12	-19	100*	-7	6	74*
O=C(C[C@@H]1C[C@@H]2c3cc(NS(=O)(=O)c4ccc(F)cc4)ccc3O[C@@H]2[C@@H](CO)O1)NC1CCCCC1	8	-1	0	-7	6	.
CCN(CC)CCCNc1nc2ccccc2c2[nH]c3ccc(OC)cc3c12	92*	-32	99*	-17	13	102*
Cc1nc2[nH]c(=S)[nH]c2c(=O)[nH]1	-25	4	-6	9	-10	-1
c1cnc2ccc3ncccc3c2c1	-9	-2	-53	-3	11	-2
COc1cc(C(=O)c2nccc3cc(OC)c(OC)cc23)c([N+](=O)[O-])cc1OC	32	1	-6	-34	86*	2
CC(C)(C)[C@H](N)C(=O)N[C@H]1CCC2C3CC=C4C[C@@H](O)CC[C@]4(C)C3CC[C@@]21C (stereo partly drawn)	12	-95	96*	-68*	-28	76*
CC(=O)c1sc(Nc2ccc(Oc3ccccc3)cc2)nc1C	-24	.	-301	16	-24	.
CC1=C(C(=O)N(C(C)C)C(C)C)CC(CC(=O)NC2CC2)C(=O)N1CCC1=CCCCC1 (stereo not drawn)	-23	.	14	-24	-10	.
CCc1ccc(NC2=CC(=O)C(=O)c3ccccc32)cc1	33	-29	6	-91*	96*	104*
COCCNc1nc(Oc2cccc3ccccc23)c2sccc2n1	-46	.	29	0	1	.
O=C(Nc1ccccc1Cl)c1cc(C2CCCN(C(=O)c3ccccc3)C2)on1 (stereo not drawn)	-15	.	-16	-13	18	.
CCC(=O)NC(c1ccc(OC)cc1)c1cc(Cl)c2cccnc2c1O (stereo not drawn)	60	38	48	2	2	50
O=C(COC(=O)c1nc(Cl)ccc1Cl)c1ccc[nH]1	15	-4	-13	-11	15	5
Cc1cc(C(=O)COC(=O)c2cccnc2Cl)c(C)n1CC1CCCO1 (stereo not drawn)	56	65*	48	-18	-4	58
CCn1cc(C2Nc3ccccc3C(=O)N2O)c(C)n1 (stereo not drawn)	-12	47*	-77	-4	-11	-29
Cc1cc(O)c(C(C)C)cc1C1(c2cc(C(C)C)c(O)cc2C)OC(=O)c2ccccc21	40	4	111*	1	33	57
CCOCCOC(=O)c1[nH]c2c(c1C)C(=O)CC(c1ccccc1)C2 (stereo not drawn)	30	5	-23	-15	36	33
